The values that follow come from PubChem BioAssay AID1903 (Southern Research Specialized Biocontainment Screening …, 2009).

Among all 310,000 compounds or so, about 1,200 (0.39%) were called active. These entries were drawn from the full list. Potency and affinity values are given separately. A number with no mark means an inactive call. The rule behind the calls is not given here.

The target of this test is Large T antigen (Simian virus 40) (UniProt P03070). In words: TAg ATPase/helicase activity blockers – biochemical (AID 1903). As to conditions: SV40 large T antigen ATPase/helicase inhibition assay; at 20 µM; stronger effect = higher value.
Chain of Large T antigen (Simian virus 40) (P03070 whole entry, looked up): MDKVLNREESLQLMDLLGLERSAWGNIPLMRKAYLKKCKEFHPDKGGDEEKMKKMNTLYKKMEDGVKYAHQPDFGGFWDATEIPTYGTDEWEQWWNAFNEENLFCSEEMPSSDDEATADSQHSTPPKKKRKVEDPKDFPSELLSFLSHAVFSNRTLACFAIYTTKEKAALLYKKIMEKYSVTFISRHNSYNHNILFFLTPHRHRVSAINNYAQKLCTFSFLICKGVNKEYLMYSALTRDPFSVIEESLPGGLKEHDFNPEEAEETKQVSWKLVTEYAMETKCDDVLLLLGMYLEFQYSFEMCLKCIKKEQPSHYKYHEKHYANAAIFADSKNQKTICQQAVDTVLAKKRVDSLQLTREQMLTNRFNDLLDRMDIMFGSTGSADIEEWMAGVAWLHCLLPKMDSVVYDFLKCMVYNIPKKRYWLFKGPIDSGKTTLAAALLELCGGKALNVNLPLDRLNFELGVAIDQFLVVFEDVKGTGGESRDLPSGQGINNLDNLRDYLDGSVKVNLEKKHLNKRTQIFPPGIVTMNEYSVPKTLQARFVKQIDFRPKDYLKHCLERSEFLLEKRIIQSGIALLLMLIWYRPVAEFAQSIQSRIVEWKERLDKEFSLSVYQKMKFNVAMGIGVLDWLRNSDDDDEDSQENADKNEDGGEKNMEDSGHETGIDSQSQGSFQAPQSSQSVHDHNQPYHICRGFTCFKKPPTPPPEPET
On to `O=C(NCCCO)c1ccc2[nH]c3c(c2c1)CCCC3`, for which the inhibition is 2.41%. With `COc1ccccc1OC(C)C(=O)Nc1nc(-c2ccc(S(=O)(=O)N3CCOCC3)cc2)cs1` (configuration not stated), the inhibition was -2.76%. With `O=C(O)CCC(=O)NNC(=O)c1ccc([N+](=O)[O-])cc1`, the inhibition was 24.3%.

As to `CN1CCN(c2ccccc2NC(=O)c2ccc(N3CCCCC3)c([N+](=O)[O-])c2)CC1`, the inhibition is 1.97%.

`COc1cc(C(=O)NCc2nnc(SCC(=O)NC3CCCCC3)o2)cc(OC)c1OC`: the inhibition is 9.82%.

Consider `CNC(=S)N(CCCO)Cc1cc2cc3c(cc2[nH]c1=O)OCO3`, for which the inhibition was 4.07%. Regarding `N#Cc1cc2c(nc1SCC(=O)Nc1sc3c(c1C#N)CCC3)CCCCCC2`, the inhibition is -1.85%. As to `Cc1nc(NC(=O)CCl)sc1C(=O)N(C)C`, the inhibition is 22.7%. For the compound `C#CCOCCOCCOCCNc1nc(N2CCN(C(=O)CCCCCCCCCCNC(=O)[C@H]([C@@H](C)CC)n3cc(CCCCN=C(N)N)nn3)CC2)nc(N2CCN(C(=O)CCCCCCCCCCNC(=O)[C@@H]([C@H](C)O)n3cc(C)nn3)CC2)n1`, the inhibition was 7.94%. Consider `C#CCOCCOCCOCCNc1nc(N2CCOCC2)nc(N2CCN(C(=O)CCCCCCCCCCNC(=O)[C@H]([C@@H](C)CC)n3cc(CCCCN=C(N)N)nn3)CC2)n1`, for which the inhibition was 5.58%.

As to `CCOC(=O)c1cc(-c2ccc(OC)cc2)n(CCC(=O)NCCN2CCC(C)CC2)c1C`, the inhibition is 5.63%. For the compound `CCN(CC)C(=O)Cn1cnc2ccccc2c1=O`, the inhibition is 5.63%. Next, `O=C1/C(=C\c2ccco2)NC(=S)N1c1ccccc1`: 35.2%; `CCOc1ccc(N2C(=O)/C(=C/c3ccc(C)o3)N(C)C2=S)cc1`: 15.8%; `Cc1ccc(/C=C2\C(=O)Nc3ccccc32)o1`: 11.2%. As to `CCCN1C(=O)/C(=C/c2ccc(C)o2)NC1=S`, the inhibition was 33.1%. As for `COc1ccc(N2C(=O)/C(=C/c3cccs3)NC2=S)cc1`, the inhibition was 14.1%. Regarding `Cc1ccc(/C=C2/NC(=O)N(c3ccccc3)C2=O)o1`, the inhibition is 22.8%. With `Cc1ccc(/C=C2/C(=O)N(c3ccccc3)C(=S)N2C)o1` the figure was 6.66%; with `COc1ccc(N2C(=O)C3CC(C)=C(C)CC3C2=O)c(OC)c1` (configuration not stated), 11.1%. Regarding `COc1cc(O)c(C(CC(=O)N2CCCC(C)C2)c2ccc3c(c2)OCO3)c(OC)c1` (configuration not stated), the inhibition is 6.43%. With `Cn1cccc1C(=O)NNC(=O)c1ccccc1Br` the figure was 8.13%; with `CC1(C)CC(=O)/C(=C(\O)Cc2ccccc2)C(=NCCCCCC(=O)O)C1`, 4.38%.

With `CCCCNCc1cccn1-c1ccccc1`, the inhibition is 24.7%.

Turning to `COc1c(C)cccc1C(=O)Nc1ccc(OCC(=O)N2CCOCC2)cc1C`, the inhibition is 14.7%.

`COCC(=O)N/N=C\c1ccccc1OC/C=C/c1ccccc1`: the inhibition is 4.69%. With `C=CCOc1ccc(C=Nc2ccc(OC)cc2)c(O)c1` the figure was 28.3%. For `COc1ccc(N=Cc2[nH]c3ccccc3c2O)cc1`, the inhibition was 13.7%. `Cc1csc(NC(=O)CSc2nnc(-c3ccccc3)o2)n1`: the inhibition was -6.99%. Consider `O=C(N/N=C/c1ccc(O)cc1)c1cc(-c2ccccc2)nc2ccccc12`, for which the inhibition was 14.6%. In the case of `COc1cc(/C=N/NC(=O)CSc2nc3ccccc3n2C)cc(OC)c1OC`, the inhibition was -1.56%. As for `COc1cc(/C=N/NC(=O)c2cc(-c3ccccc3)nc3ccccc23)ccc1O`, the inhibition was 25.1%. Regarding `Cc1cc(SCC(=O)N/N=C/c2ccc(O)cc2O)nc2ccccc12`, the inhibition is 7.95%. For the compound `Cc1cc(SCC(=O)N/N=C/c2ccc(C(=O)O)cc2)nc2ccccc12`, the inhibition is 6.65%. As for `CCn1c(SCC(=O)N/N=C/c2ccc(OC)c(OC)c2)nc2ccccc21`, the inhibition is 6.02%. Take `CCn1c(SCC(=O)N/N=C/c2cc(OC)c(O)c(OC)c2)nc2ccccc21`: the inhibition was -7.37%. `Cn1c(SCC(=O)N/N=C/c2ccncc2)nc2ccccc21`: the inhibition was 2.44%. As for `C#CCOCCOCCOCCNc1nc(N2CCN(C(=O)CCCCCCCCCCNC(=O)[C@@H](CCC(=O)O)n3cc(CCCCCN)nn3)CC2)nc(N2CCN(C(=O)CCCCCCCCCCNC(=O)[C@H](CO)n3cc(CCCCCN)nn3)CC2)n1`, the inhibition is 31.5%.

Turning to `CCOC(=O)C1=C(C)N(C)C(=S)N(C)C1c1ccc(OC)cc1` (configuration not stated), the inhibition was -2.82%.

On to `CCOc1cc2sc(N3CCC(C(=O)NCCCN4CCCC4=O)CC3)nc2cc1Br`, for which the inhibition was 12.1%. As for `Cc1ccc(C(=O)NCCc2n[nH]c(=S)n2C)cc1`, the inhibition was 10.6%. For `CCC(=O)N1c2ccccc2[C@@H](N(C(C)=O)c2ccccc2)C[C@H]1C`, the inhibition was 4.31%. In the case of `O=C(c1ccccc1)N1CCN(C2CC3CCC2C3)CC1` (configuration not stated), the inhibition was 6.45%.

With `O=C1/C(=C/c2ccc(F)cc2)SC(=S)N1CC(=O)N1CCCCC1c1cccnc1` (configuration not stated), the inhibition was 18.2%. For the compound `CCOC(=O)c1c(C)n(C)c2c(C)cc(O)c(OC(C)=O)c12`, the inhibition was 1.3%. With `COC(=O)c1ccc(N)c(CS(=O)(=O)c2ccc(Cl)cc2)c1`, the inhibition was -0.68%. `OCC1(Cc2ccccc2)CCCN(Cc2ccc3c(c2)OCCO3)C1` (configuration not stated): the inhibition is 10.8%.

As to `CC(C)n1cnc2cc(NCc3nc4ccccc4n3C)ccc21`, the inhibition is 20.2%. For the compound `O=C(Cc1nnc(NC(=O)c2ccccc2)s1)N/N=C/c1ccc(O)cc1`, the inhibition is 17.1%. Next, `O=C(CSc1nc2ccccc2o1)N/N=C/c1ccc(C(=O)O)cc1`: 16.5%; `O=C(CSc1nc2ccccc2o1)N/N=C/c1ccccc1`: 12.4%. `Cc1ccc(C(=O)Nc2nnc(CC(=O)N/N=C/c3ccc(O)c(O)c3)s2)cc1`: the inhibition is 19.4%. `CCN(CC(=O)Nc1c(F)cccc1F)C(=O)/C=C/c1ccc(Br)s1`: the inhibition is 18.8%. On to `Cc1ccc(-c2cn3c(n2)SCC3)cc1`, for which the inhibition is 23.1%. With `Oc1ccc(-c2cn3c(n2)SCC3)cc1` the figure was 28.9%; with `Cc1ccc(C)c(S(=O)(=O)N2CCCCC2CCNC(=O)C(=O)NCc2cccnc2)c1` (configuration not stated), 11.7%; with `CN(C)CCn1c(COc2ccccc2)nc2ccccc21`, 27.6%.

One may read the inhibition as the change of the read-out against control, counted positive when it falls.
